Inconclusive results are not listed. Active and inactive are the calls of the source. Unless noted, calls follow the shape of the full dose curve.
Legend:
[1] = Nuclear factor erythroid 2-related factor 2/antioxidant responsive element (Nrf2/ARE) small molecule agonists: qHTS cell viability counter screen in human keratinocytes (AID 1919968; active = well fitted curve in the direction sought with a large enough effect in the repeat runs; an effect the other way counts as inactive or inconclusive; also: nearly all actives have a fitted effect of over 55% in size)
How it was run: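 Seed 1,500 KeratinoSens cells per well, then incubate 5 h at 37 C/5% CO2. Add compounds in DMSO and incubate 23 h. Add CellTiter-Fluor, wait 1 h and read fluorescence.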

[2] = Nuclear factor erythroid 2-related factor 2/antioxidant responsive element (Nrf2/ARE) small molecule agonists: luciferase reporter gene qHTS assay in human keratinocytes (AID 1919969); also: nearly all actives have a fitted effect of over 35% in size
[3] = biological target: Gonadotropin-releasing hormone receptor (Homo sapiens) (UniProt P30968); assay: Human gonadotropin-releasing hormone receptor (GnRHR) small molecule agonists, calcium flux assay in GnRHR-HEK293 cells (AID 1920063); also: nearly all actives have a fitted effect of over 35% in size
How it was run: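 Cells: HEK293 stably expressing human GnRHR. Steps: overnight (18 h) culture, 1 h calcium dye loading at 37 C, compound addition, kinetic fluorescence read at 480/540 nm. Each compound tested at 15 concentrations in triplicate.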

[4] = biological target: KiSS-1 receptor (Homo sapiens) (UniProt Q969F8); assay: Human kisspeptin (KISS1R) small molecule agonists, calcium flux assay in KISS1R-HEK293 cells (AID 1920064; active = well fitted curve in the direction sought with a large enough effect in the repeat runs; an effect the other way counts as inactive or inconclusive)
How it was run: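 Cells plated and incubated 18 h; dye added, 1 h at 37 C; compounds in DMSO pinned in; signal read at 480/540 nm every second for 3 min. Each compound tested at 15 concentrations in triplicate.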

[5] = p53 small molecule agonists, cell-based qHTS assay with human liver microsomes (AID 1963577);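 also: p53 response element beta-lactamase reporter cells with liver microsomes plus NADPH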
How it was run: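 Cells carrying a p53-responsive bla reporter were rested 5 h (37 C, 5% CO2) before compound transfer. Human liver microsomes plus NADPH, 0.5 mg/mL final apiece, supplied metabolism during the 16 h 37 C exposure.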

[6] = p53 small molecule agonists, cell-based qHTS assay with human liver microsomes: qHTS cell viability counter screen (AID 1963579); also: nearly all actives have a fitted effect of over 45% in size
How it was run: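 Seed p53RE-bla cells at 4,000 per well; incubate 5 h at 37 C; add compound, human liver microsomes and NADPH; incubate 16 h at 37 C; add CellTiter-Glo; after 30 min at room temperature, read luminescence.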

[7] = p53 small molecule agonists, cell-based qHTS assay with rat liver microsomes: qHTS cell viability counter screen (AID 1963580); also: nearly all actives have a fitted effect of over 45% in size
How it was run: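 HCT-116 p53RE-bla, 4,000 cells/well, 5 h pre-incubation; cpd + rat liver microsomes 0.5 mg/mL + NADPH 0.5 mg/mL (final); 16 h, 37 C; CellTiter-Glo, 30 min RT; luminescence.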

[8] = p53 small molecule agonists, cell-based qHTS assay: qHTS cell viability counter screen (AID 1963581); also: nearly all actives have a fitted effect of over 45% in size
How it was run: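 Cells: HCT-116 with p53 response element-driven beta-lactamase. Treatment: 16 h, 37 C, compounds in DMSO. Read: CellTiter-Glo luminescence after 30 min RT.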

[9] = p53 small molecule agonists, cell-based qHTS assay (AID 1963582; active = well fitted activation curve with a large enough effect in the signal ratio in the repeat runs, not every such curve was filed as active; the % refers to the signal ratio)
How it was run: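 Quantitative HTS in p53RE-bla cells: after a 5 h settling period, compounds delivered in DMSO were left on cells for 16 h at 37 C, and reporter induction was measured as fluorescence following 2 h substrate loading.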

[10] = biological target: 5-hydroxytryptamine receptor 2A (Homo sapiens) (UniProt P28223); assay: 5-hydroxytryptamine receptor 2A (HTR2A) small molecule antagonists, cell-based qHTS assay (AID 1963586); also: nearly all actives have a fitted effect of over 45% in size
How it was run: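 Antagonist-mode intracellular calcium assay: DOI (4 nM) added after 5 min compound pre-incubation at room temperature to dye-loaded HTR2A-CHO cells. Fluorescence followed for 3 min, sampled every second.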

[11] = biological target: 5-hydroxytryptamine receptor 2A (Homo sapiens) (UniProt P28223); assay: 5-hydroxytryptamine receptor 2A (HTR2A) small molecule agonists, cell-based qHTS assay (AID 1963587); also: nearly all actives have a fitted effect of over 30% in size
How it was run: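 Kinetic calcium-flux fluorescence (2 min, 1 sec intervals) after compound addition in agonist mode. HTR2A-CHO cells were cultured 18 h, then dye-loaded 1 h at 37 C.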

[12] = biological target: Muscarinic acetylcholine receptor M1 (Homo sapiens) (UniProt P11229); assay: Cholinergic receptor muscarinic 1 (CHRM1) small molecule agonists, cell-based qHTS assay (AID 1963589); also: nearly all actives have a fitted effect of over 35% in size
How it was run: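 Agonist-mode qHTS in CHO cells stably carrying human muscarinic M1. Intracellular calcium is tracked by fluorescence every second after compound transfer; each compound runs at 15 concentrations in three independent runs.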

[13] = cAMP Responsive Elements (CRE) small molecule agonists, cell-based qHTS assay (AID 1963590)
How it was run: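 Agonist mode qHTS in CRE-bla HEK 293T cells: compounds dosed from DMSO for 3 h at 37 C/5% CO2, followed by LiveBLAzer B/G FRET substrate for 2 h at room temperature.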

[14] = cAMP Responsive Elements (CRE) small molecule antagonists, cell-based qHTS assay (AID 1963591; active = well fitted inhibition curve with a large enough effect in the signal ratio in the repeat runs, not every such curve was filed as active; the % refers to the signal ratio)
How it was run: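 Antagonist mode: test compounds are co-incubated with the adenylyl cyclase activator NKH477 (0.25 uM final) on CRE-bla HEK293T cells for 3 h at 37 °C, followed by LiveBLAzer substrate loading.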

[15] = biological target: Beta-2 adrenergic receptor (Homo sapiens) (UniProt P07550); assay: Adrenergic beta2 receptor (ADRB2) small molecule antagonists, cell-based qHTS assay (AID 1963592); also: series mostly up to about 92 µM; nearly all actives have a fitted effect of over 50% in size
How it was run: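 Cells (CHO, stable ADRB2 overexpression) incubated 18-20hr at 37C; compounds added from DMSO; agonist mix (1nM isoproterenol, 100uM IBMX, 25uM Ro-20-1724) added; 0.5hr RT; d2-cAMP and anti-cAMP-cryptate added; 1hr RT; 665/615 nm read.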

[16] = biological target: Beta-2 adrenergic receptor (Homo sapiens) (UniProt P07550); assay: Adrenergic beta2 receptor (ADRB2) small molecule agonists, cell-based qHTS assay (AID 1963593);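 also: CHO cells stably overexpressing human ADRB2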
How it was run: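 CHO cells stably over-expressing ADRB2 were plated overnight at 37C, then dosed with compounds plus a stimulation mix containing 100uM IBMX and 25uM Ro-20-1724 for 0.5hr at room temperature. cAMP was measured by HTRF competition, 1hr.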

[17] = biological target: D(2) dopamine receptor (Homo sapiens) (UniProt P14416); assay: Dopamine D2 receptor (DRD2) small molecule antagonists, cell-based qHTS assay (AID 1963595; active = well fitted inhibition curve with a large enough effect in the signal ratio in the repeat runs, with a control signal flat; the % refers to the signal ratio)
How it was run: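 Cells were plated and grown for 24 h at 37 °C. Ro20-1724 (0.1 mM final) went in first, then compound for 10 min. NKH477 (200 nM) with quinpirole (12 nM) followed for 30 min at RT, then HTRF detection reagents for 1 h.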

[18] = biological target: Muscarinic acetylcholine receptor M1 (Homo sapiens) (UniProt P11229); assay: Cholinergic receptor muscarinic 1 (CHRM1) small molecule antagonists, cell-based qHTS assay (AID 1963588); also: nearly all actives have a fitted effect of over 40% in size
How it was run: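 CHRM1-CHO calcium-flux assay, antagonist mode. Cells were seeded 18 h, dye-loaded 1 h at 37 C and given compound for 5 min at RT, then acetylcholine was added at 50nM. FDSS fluorescence was read 3 min; 15 concentrations, three runs.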

[19] = biological target: D(2) dopamine receptor (Homo sapiens) (UniProt P14416); assay: Dopamine D2 receptor (DRD2) small molecule agonists, cell-based qHTS assay (AID 1963594); also: nearly all actives have a fitted effect of over 35% in size
How it was run: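 cAMP accumulation in DRD2-HEK293 cells measured by HTRF after 1 h detection; compounds added 10 min before NKH477 (200nM […]) forskolin-analogue stimulation, 30 min at room temperature, with Ro20-1724 present at 0.1 mM final.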

Measured: Potency

Sequence of Muscarinic acetylcholine receptor M1 (Homo sapiens) (P11229 whole entry, looked up): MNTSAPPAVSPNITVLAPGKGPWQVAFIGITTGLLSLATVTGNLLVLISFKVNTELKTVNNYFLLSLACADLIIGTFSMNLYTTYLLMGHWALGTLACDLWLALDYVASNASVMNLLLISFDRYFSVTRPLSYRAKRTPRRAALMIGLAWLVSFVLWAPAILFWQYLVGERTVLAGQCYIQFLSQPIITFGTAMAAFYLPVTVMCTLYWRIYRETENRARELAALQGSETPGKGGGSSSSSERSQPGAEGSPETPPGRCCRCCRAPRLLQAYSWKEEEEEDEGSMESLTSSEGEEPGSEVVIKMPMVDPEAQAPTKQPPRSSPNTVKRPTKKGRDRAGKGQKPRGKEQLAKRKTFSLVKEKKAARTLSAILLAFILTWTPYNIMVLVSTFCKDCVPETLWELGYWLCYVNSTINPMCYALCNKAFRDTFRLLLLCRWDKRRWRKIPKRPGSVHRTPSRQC
Sequence of Gonadotropin-releasing hormone receptor (Homo sapiens) (P30968 whole entry, looked up): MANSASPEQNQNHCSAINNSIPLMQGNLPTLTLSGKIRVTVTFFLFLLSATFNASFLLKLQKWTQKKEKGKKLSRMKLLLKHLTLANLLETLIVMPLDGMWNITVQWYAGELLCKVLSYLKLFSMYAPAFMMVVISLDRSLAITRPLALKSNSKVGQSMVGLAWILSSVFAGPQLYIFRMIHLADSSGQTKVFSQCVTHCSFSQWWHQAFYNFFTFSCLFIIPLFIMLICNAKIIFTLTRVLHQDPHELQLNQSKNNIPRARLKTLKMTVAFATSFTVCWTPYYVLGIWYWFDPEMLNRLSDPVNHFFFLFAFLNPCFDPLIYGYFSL
Sequence of D(2) dopamine receptor (Homo sapiens) (P14416 whole entry, looked up): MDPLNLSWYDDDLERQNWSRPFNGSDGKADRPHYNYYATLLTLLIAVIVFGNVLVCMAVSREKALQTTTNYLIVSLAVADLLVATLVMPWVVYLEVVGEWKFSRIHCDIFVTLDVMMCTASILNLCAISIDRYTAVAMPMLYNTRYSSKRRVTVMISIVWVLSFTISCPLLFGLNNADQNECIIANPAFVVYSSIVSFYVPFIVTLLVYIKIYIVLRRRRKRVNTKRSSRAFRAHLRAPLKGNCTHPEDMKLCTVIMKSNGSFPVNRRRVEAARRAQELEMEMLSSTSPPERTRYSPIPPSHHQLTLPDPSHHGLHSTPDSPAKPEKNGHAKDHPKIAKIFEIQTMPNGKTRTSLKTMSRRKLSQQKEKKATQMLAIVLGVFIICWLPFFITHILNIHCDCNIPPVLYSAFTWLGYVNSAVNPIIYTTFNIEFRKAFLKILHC
Sequence of 5-hydroxytryptamine receptor 2A (Homo sapiens) (P28223 whole entry, looked up): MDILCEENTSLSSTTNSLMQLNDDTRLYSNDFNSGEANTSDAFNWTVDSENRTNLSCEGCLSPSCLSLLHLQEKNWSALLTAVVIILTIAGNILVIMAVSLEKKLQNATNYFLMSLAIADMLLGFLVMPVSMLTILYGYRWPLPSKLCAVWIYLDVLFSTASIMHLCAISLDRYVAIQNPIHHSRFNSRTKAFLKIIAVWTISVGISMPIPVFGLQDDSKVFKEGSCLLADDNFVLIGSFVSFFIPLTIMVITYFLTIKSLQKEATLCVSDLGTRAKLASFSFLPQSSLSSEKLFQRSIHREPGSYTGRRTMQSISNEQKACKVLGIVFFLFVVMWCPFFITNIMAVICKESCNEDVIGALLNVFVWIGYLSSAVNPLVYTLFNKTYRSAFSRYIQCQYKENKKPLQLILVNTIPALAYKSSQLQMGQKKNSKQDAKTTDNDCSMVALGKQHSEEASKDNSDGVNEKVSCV
Sequence of Beta-2 adrenergic receptor (Homo sapiens) (P07550 whole entry, looked up): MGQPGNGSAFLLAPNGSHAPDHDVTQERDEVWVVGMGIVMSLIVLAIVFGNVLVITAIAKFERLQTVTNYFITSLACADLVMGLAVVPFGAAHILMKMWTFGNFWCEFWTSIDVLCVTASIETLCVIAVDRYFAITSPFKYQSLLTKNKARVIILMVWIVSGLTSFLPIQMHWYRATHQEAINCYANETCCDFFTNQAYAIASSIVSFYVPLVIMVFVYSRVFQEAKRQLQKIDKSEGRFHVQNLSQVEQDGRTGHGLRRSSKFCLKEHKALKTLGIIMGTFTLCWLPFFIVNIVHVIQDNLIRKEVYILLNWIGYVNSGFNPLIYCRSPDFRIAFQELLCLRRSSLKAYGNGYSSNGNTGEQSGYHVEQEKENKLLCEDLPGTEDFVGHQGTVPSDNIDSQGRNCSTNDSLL
Sequence of KiSS-1 receptor (Homo sapiens) (Q969F8 whole entry, looked up): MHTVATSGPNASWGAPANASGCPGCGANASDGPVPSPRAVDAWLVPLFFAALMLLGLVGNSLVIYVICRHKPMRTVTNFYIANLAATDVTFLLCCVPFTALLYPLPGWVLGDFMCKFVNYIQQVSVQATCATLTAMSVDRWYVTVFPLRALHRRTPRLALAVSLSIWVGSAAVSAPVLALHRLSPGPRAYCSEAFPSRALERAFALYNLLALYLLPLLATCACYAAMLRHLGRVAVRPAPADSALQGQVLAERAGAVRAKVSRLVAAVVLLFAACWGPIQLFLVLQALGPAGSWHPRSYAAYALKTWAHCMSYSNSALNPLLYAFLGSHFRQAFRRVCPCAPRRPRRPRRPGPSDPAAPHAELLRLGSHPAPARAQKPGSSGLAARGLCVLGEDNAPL

CC(=O)OCCCc1ccccc1
not listed: [18] | [19]
inactive: all other assays above

Nc1nnnn1-c1ccccc1
not listed: [19]
inactive: all other assays above

CCCCCC(CC)OC(=O)CCCOc1ccc(Cl)cc1Cl (stereo not drawn)
inactive: all assays above

OCC(CO)N[C@H]1C[C@](O)(CO)[C@@H](O)[C@H](O)[C@H]1O
not listed: [19]
inactive: all other assays above

CCCCOCCCC
inactive: all assays above

Cc1ccc(Nc2ccc(O)c3c2C(=O)c2ccccc2C3=O)cc1
inactive: all assays above

Cn1ccnc1
not listed: [16]
inactive: all other assays above

Reference: PubChem BioAssay (Tox21)
